We go through 30 compounds from PubChem BioAssay.

“And” between values parts separate entries of the source, which are not always exact repeats. Equal values may be shown once. More than one record can exist for a structure, and the calls need not agree. The source made the active and inactive calls.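 How the source made its calls: active means inhibition above 50%; inactive means the rest.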

This assay can be described thus: HepG2 cytotoxicity, primary screen, cytotoxicity control for P. falciparum antimalarial project, cell-based, ATP luminescence (AID 2303).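 Further: 0% = DMSO wells and 100% = digitonin-killed cells.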 To be noted: HepG2 viability, 24-48 h, at 10 µM, stronger effect = higher value.
For the compound `CC[C@H]1CN2CC[C@H]1C[C@H]2[C@H](O)c1cc(-c2cccc(C)c2)nc2ccc(OC)cc12`, the inhibition was 15% (inactive). The figure for `CC(C)NC(=O)Cn1cc(C2CCN(CC3CCN(C(=O)/C=C/c4ccc(Cl)c(Cl)c4)CC3)CC2)c2ccccc21` is 31% (inactive); for `Cc1ccc(C)c(N2CCN(Cc3ccccc3O)CC2)c1` it is 11% (inactive).

Turning to `O=C(/C=C/c1ccc(Cl)c(Cl)c1)NCCCCCN1C2CCC1CC(c1c[nH]c3ccccc13)C2` (stereo not given), the inhibition is 54% (active).

`CC(Cc1ccc(SC(C)(C)C)cc1)NCC(O)c1cccc(Cl)c1` (stereo not given): the inhibition was 14% (inactive). Next, `CC(C)CNCc1ccc(-c2cccc(CN(C(=O)Nc3ccccc3)C3CCN(Cc4ccccc4)CC3)c2)cc1`: 48% (inactive); `C=C[C@H]1CN2CC[C@@H]1C[C@H]2[C@H](O)c1cc(-c2ccc(F)cc2)nc2ccc(OC)cc12`: 5% (inactive); `Cc1cccc(C(=O)Nc2ccnc(N(C)C3CCN(CC(C)C)CC3)c2)c1`: 10% (inactive).

`Cc1ccccc1CNCC(O)c1cccc(C(F)(F)F)c1` (stereo not given): the inhibition is 5% (inactive). Take `CNCCN(C)C(=O)Oc1c(Cl)c(C)nc(C)c1-c1ccc(Oc2ccc(OC(F)(F)F)cc2)cc1`: the inhibition was -2% (inactive). Next, `O=C(/C=C/c1ccc(Cl)c(Cl)c1)NCCC1CCC(N2CCC(c3c[nH]c4ccc(O)cc34)CC2)CC1` (stereo not given): 19% (inactive); `CN(c1cc(NC(=O)c2cccs2)ccn1)C1CCN(Cc2ccccc2)CC1`: -2% (inactive); `O=C(C=C1c2ccccc2-c2ccccc21)NC1CCC(CN2CCC(c3c[nH]c4ccccc34)CC2)CC1` (stereo not given): 21% (inactive) and 54% (active). `CC(=O)N(Cc1ccccc1-c1cccc(CNCc2ccc3c(c2)OCO3)c1)C1CCN(Cc2ccccc2)CC1`: the inhibition is 17% (inactive). The figure for `CC(Cc1ccc(OCCOc2ccccc2)cc1)NCC(O)c1cccc(C(F)(F)F)c1` (stereo not given) is 16% (inactive); for `CC(=O)Nc1ccc2[nH]cc(C3CCN(CC4CCN(C(=O)/C=C/c5ccc(Cl)c(Cl)c5)CC4)CC3)c2c1` it is 10% (inactive); for `CC(Cc1ccc(OCCCCOc2ccccc2)cc1)NCCCc1nc2ccccc2[nH]1` (stereo not given) it is 99% (active). Next, `FC(F)(F)c1ccc(NC(=S)NC2CCC(CN3CCC(c4c[nH]c5ccccc45)CC3)CC2)cc1` (stereo not given): 65% (active) and 92% (active); `COc1cccc(O)c1CNCC(O)c1cccc(C(F)(F)F)c1` (stereo not given): 31% (inactive). With `COc1ccc(CCNCc2ccc3nc(N)c(C)cc3c2)cc1`, the inhibition is -1% (inactive). Next, `Brc1cnc(NC2=NCCN2)c(Br)c1`: -6% (inactive). The figure for `COc1ccc(C(=O)[C@H]2C[C@@H]2CN2CC=C(c3c[nH]c4ccccc34)CC2)cc1` is 12% (inactive); for `Oc1ccc(CN2CCN(CCOC(c3ccc(F)cc3)c3ccc(F)cc3)CC2)cc1Cl` it is 19% (inactive); for `Oc1cc2c(cc1CN1CCN(Cc3ccccc3)CC1)CCC2` it is 1% (inactive).

With `CN(CC(=O)N1CCN(S(=O)(=O)c2cccc(Cl)c2)CC1CN1CCCC1)c1ccc(Cl)c(Cl)c1` (stereo not given), the inhibition is 32% (inactive). The figure for `O=C(/C=C/c1ccc(Cl)c(Cl)c1)N1CCC(CN2CCC(c3c[nH]c4cc(C(F)(F)F)ccc34)CC2)CC1` is 6% (inactive). In the case of `COc1cc(C=CC(=O)N2CCC(CN3CCC(c4c[nH]c5ccccc45)CC3)CC2)ccc1O`, the inhibition is 11% (inactive). In the case of `COC(=O)c1ccc(CC(C)NCC(O)c2cccc(C(F)(F)F)c2)c(Cl)c1` (stereo not given), the inhibition was -10% (inactive). As for `Cn1cc(CN2CCC(CCOC(c3ccccc3)c3ccccc3)CC2)cn1`, the inhibition is 27% (inactive). Next, `COc1cc(/C=C/C(=O)NC2CCC(CN3CCC(c4c[nH]c5ccccc45)CC3)CC2)ccc1O` (stereo not given): 11% (inactive) and 19% (inactive).
